Screening data: PubChem, The Scripps Research Institute Molecular Screening Center
Rows were chosen to be rich in hits. Some 4.8% of all compounds tested hit in one or more screens of this group.
DAX1 inh-1 – inhibitors of human orphan nuclear receptor DAX1 (NR0B1); inhibition, % at 6.75 µM; HEK293 Gal4-DAX1 luciferase reporter, luminescence; AID 504766; 340,000 compounds, 0.99% hits;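 active = inhibition above the mean over all tested compounds plus 3 SD, cut at about 4.2% in these data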;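 note: 0% = DAX1-transfected cells with DMSO and 100% = empty-vector control cells with DMSO; inhibition shows as a rise in luminescence from relieved DAX1 repression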
Target sequence (P51843 207-470 limits assumed): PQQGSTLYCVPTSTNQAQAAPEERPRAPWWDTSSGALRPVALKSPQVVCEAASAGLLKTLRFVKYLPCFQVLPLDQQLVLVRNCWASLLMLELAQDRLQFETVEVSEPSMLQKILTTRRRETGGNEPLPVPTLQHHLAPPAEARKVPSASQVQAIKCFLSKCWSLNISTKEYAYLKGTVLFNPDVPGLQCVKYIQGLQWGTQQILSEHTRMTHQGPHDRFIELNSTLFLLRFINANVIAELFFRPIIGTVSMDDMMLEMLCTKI
SMARCA2 activ – increases SMARCA2 function in MMTV reporter cells. MG213 cells, MMTV-luciferase reporter, dexamethasone, overnight. activation, % at 9.1 µM. 370,000 compounds, 1% hits; in the data active = activation above about 7.8%;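 note: 0% = vehicle wells and 100% = reference activator wells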
hcDAF12 agonist – activators of H. contortus DAF-12 nuclear receptor. activation, % at 6.8 µM. 370,000 compounds, 1.4% hits. HEK293 hcDAF-12 lit1-tk-luc reporter, luminescence; 0% DMSO, 100% Δ7-dafachronic acid. AID 652067;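 active = activation above the mean of all tested compounds plus 3 SD, cut at about 5.5% in these data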;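 note: 100% = response to 3 µM Δ7-dafachronic acid high control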
hgDAF-12 ag – agonists of H. glycines DAF-12 nuclear receptor; HEK293 GAL4-hgDAF12 UAS-luciferase reporter, agonist luminescence; normalized to butyrate control; activation, % at 6.8 µM; 370,000 compounds, 1.8% hits; AID 687014;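 active = activation above a cutoff set at the mean of all screened compounds plus 3 SD, cut at about 10% in these data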;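 note: 0% = DMSO wells and 100% = sodium butyrate wells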
ssDAF-12 act – activators of S. stercoralis DAF-12 nuclear receptor; HEK293 ssDAF-12/GRIP1 lit1-tk-luc reporter, luminescence; % of 3 µM dafachronic acid response; activation, % at 6.8 µM; 370,000 compounds, 1% hits;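 active = activation above the mean over all tested compounds plus 3 SD, cut at about 0.9% in these data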;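 note: 0% = DMSO-only wells and 100% = 3 µM delta7-dafachronic acid wells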
DAX1 inh-2 – blocks DAX1 repression of SF-1 activated StAR promoter | HEK293T StAR-luciferase reporter, SF-1/DAX-1 repression relief | inhibition, % at 6.8 µM | 370,000 compounds, 1.1% hits | AID 652010;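 active = inhibition above the mean over all tested compounds plus 3 SD, cut at about 3.6% in these data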;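 note: 0% = DAX-1 cells with DMSO and 100% = cells lacking DAX-1 with DMSO; higher inhibition means more luminescence from relief of DAX-1 repression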
LXRb hcDAF ctr – counter-screen for hcDAF-12 agonists: agonists of human LXR-beta; AID 743027; HEK293 Gal4-LXR tk-luc reporter, luminescence, 24 h; normalized: DMSO 0%, positive control 100%; activation, % at 6.8 µM; 3,400 tested, under 10 active; shares compounds with hcDAF12 agonist;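 active = mean percent activation of the reporter above a cutoff set as the average over tested compounds plus their standard deviation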
hcDAF12 ag – confirmation of H. contortus DAF-12 agonists; activation, % at 6.8 µM; 3,400 compounds, 61% hits; shares compounds with hcDAF12 agonist; HEK293 hcDAF-12 lit1-tk-luc reporter, luminescence; % of Δ7-dafachronic acid response;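 active = mean activation across triplicate tests above the threshold derived from the earlier primary screen, cut at about 5.5% in these data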;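 note: 0% = DMSO only wells and 100% = 3 µM Δ7-dafachronic acid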
hgDAF12 conf – confirmation of H. glycines DAF-12 agonists. HEK293 GAL4-hgDAF12 luciferase reporter, agonist mode; percent of butyrate response. 3,300 compounds, 80% hits. activation, % at 6.8 µM. shares compounds with hgDAF-12 ag;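 active = mean activation over triplicate wells above the hit cutoff derived from the earlier primary screen, cut at about 11% in these data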;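 note: 0% = DMSO low control and 100% = 2 mM sodium butyrate high control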
LXR ag 2 – LXR-beta agonism as DAF-12 counter-screen. shares compounds with hgDAF-12 ag. activation, % at 6.8 µM. 3,300 tested, under 10 active. HEK293 Gal4-LXR luciferase reporter, 24 h;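 active = mean activation of the triplicate above a set limit carried over from the primary screen, none filed active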
Active calls of the source: *; . = no result shown.

SMILES	DAX1 inh-1	SMARCA2 activ	hcDAF12 agonist	hgDAF-12 ag	ssDAF-12 act	DAX1 inh-2	LXRb hcDAF ctr	hcDAF12 ag	hgDAF12 conf	LXR ag 2
COc1ccc(CNS(=O)(=O)CC2NCCc3ccccc32)cc1 (stereo unspecified)	.	3	-2	1	-1	0	.	.	.	.
OC(c1ccc(F)cc1)c1nc(-c2cc3ccccc3o2)cs1 (stereo unspecified)	.	1	6.6*	15*	1.2*	3.9*	1	4	14*	0
COC(=O)c1nn(-c2ccc(-c3ccccc3)cc2)cc1O	-3	-3	8.3*	14*	1	4	2	8.2*	18*	1
O=C(Nc1ccc(F)cc1)OCc1cn(Cc2ccccc2Cl)nn1	.	1	-1	-1	0	0	.	.	.	.
CN1CCCCC(NC(=O)CCCl)C1=O (stereo unspecified)	.	-3	3	1	-1	0	.	.	.	.
COc1cccc(CN(C)C(=O)Cc2c[nH]c3ccccc23)c1OC	0	2	-1	-1	0	0	.	.	.	.
O=C(O)CC1=C(Nc2ccccc2)C(=O)N(c2ccccc2)C1c1ccc(F)cc1 (stereo unspecified)	0	1	3	18*	-1	2	.	.	11*	0
Nc1c(C(=O)N2CCOCC2)sc2nc3c(cc12)CCCC3	-3	6	6.9*	14*	0	3	1	7.1*	3	1
C[C@@H]1CN(C(=O)OC(C)(C)C)CCN1c1ccc(N2CC[C@@H](O)C2)c(C#N)c1	.	-1	-3	-3	-1	-1	.	.	.	.
O=C(NCc1ccccc1)c1ccc2c(c1)OCCO2	0	-3	0	3	-1	1	.	.	.	.
COc1ccc(N2CCN(C(=O)CSc3nnc(-c4cccnc4)n3-c3ccccc3)CC2)cc1	-1	1	-2	-1	-1	0	.	.	.	.
Cc1cc(-c2ccc(N3CCOCC3)cc2)nc2ccccc12	1	0	15*	20*	0.9*	3	1	7.9*	14*	1
CCCNC(=O)c1cccc(COc2ccccc2OC)c1	-2	4	1	17*	0	2	.	.	14*	1
CC(C)c1ccc(NC(=O)c2snc3ccc(Cl)cc23)cc1	3	4	11*	20*	2.7*	3.8*	1	12*	17*	1
CCCCn1c2ccc(F)cc2c2nnc(SCCN3CCOCC3)nc21	-1	3	-2	-4	-1	0	.	.	.	.
O=C(COC(=O)/C=C/c1cnc2ccccc2n1)NCC(F)(F)F	0	-2	1	-2	-1	0	.	.	.	.
Fc1ccccc1CSc1ccc(-c2ccco2)nn1	4	6	2	16*	0	4.1*	.	.	15*	1
S=C1NCCOc2ccccc21	.	-3	2	7	0	0	.	.	.	.
Cc1ccc2nc3sc(C(=O)NCc4ccco4)c(N)c3cc2c1	-1	7	8.1*	13*	1	4.3*	1	3	20*	1
CCOC(=O)[C@@]12CCC3=C1N(CCC3)C(=O)[C@H](CC(=O)NCc1ccc(C)o1)C2	.	-1	5	5	0	0	.	.	.	.
O=C(/C=C/c1ccco1)NC(=S)Nc1cc(-c2nc3ccccc3s2)ccc1Cl	2	1	12*	15*	2.8*	3	0	5	6	0
COCCCN1C(=O)[C@H](CC(=O)NCCc2ccccc2OC)[C@]2(C(=O)OC)CCCCC=C12	.	0	-2	3	-1	0	.	.	.	.
CC(=O)Oc1ccc(N2C(=O)[C@@H]3[C@H](C2=O)[C@H]2c4ccccc4C=NN2[C@@H]3C(C)=O)cc1	0	-3	2	3	-1	0	.	.	.	.
CCOC(=O)c1cn(Cc2ccc(Br)cc2)nn1	2	4	-3	0	-2	0	.	.	.	.
CSc1nc2ccc(NC(=O)c3ccccn3)cc2s1	-1	6	10*	16*	1.3*	3.9*	2	7.8*	17*	1
SMILES	DAX1 inh-1	SMARCA2 activ	hcDAF12 agonist	hgDAF-12 ag	ssDAF-12 act	DAX1 inh-2	LXRb hcDAF ctr	hcDAF12 ag	hgDAF12 conf	LXR ag 2
O=C(Nc1ccccc1)C(=O)c1c[nH]c2ccccc12	3	7	15*	15*	4.4*	2	2	17*	25*	1
COc1ccc(-c2cscc2N)cc1	.	-8	-1	1	-1	-2	.	.	.	.
CC(=O)N[C@H](Cc1c[nH]c2ccccc12)C(=O)O	-1	1	8.2*	1	0	0	0	0	.	.
Oc1ccc(-c2csc(-c3c[nH]c4ccccc34)n2)c(O)c1	3	5	8.3*	14*	2.7*	3	1	9.2*	17*	1
O=C(Nc1ccc(F)c(Cl)c1)c1csc([C@H]2C[C@H](O)[C@@H](CO)O2)n1	.	0	1	8	-1	1	.	.	.	.
COc1ccc(Cl)cc1/C=C/c1ccc2cccc(O)c2n1	0	6	7.7*	6	0	-1	0	3	.	.
Nc1ccn([C@@H]2O[C@H](C(=O)Nc3ccc(C(=O)N4CCCCC4)cc3)[C@@H](O)[C@H]2O)c(=O)n1	.	-3	-1	-1	-1	0	.	.	.	.
Cn1/c(=N/N=C/c2ccccn2)sc2ccccc21	.	7	8.2*	23*	1	3	1	7.1*	18*	1
CCCCN1C(=O)C(=O)N(c2ccccc2)C1=S	2	2	4	16*	0	4.1*	.	.	14*	1
CCn1cc(S(=O)(=O)CC(=O)Nc2ccc3c(c2)OCCO3)c2ccccc21	0	-4	-3	-3	-1	-1	.	.	.	.
